The values below come from PubChem BioAssay (NCATS).

SMILES strings stand for the structures. Calls of active or inactive are those of the source. Calls come from the whole dose curve; as a rule, active = well fitted activation curve with a large enough effect; inconclusive = small, poorly fitted or top-dose-only effect; inactive = flat fitted curve, though single readings scatter.

A short description of the test: Cellular Toxicity (caspase-3) HepG2 (AID 654).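 Note: cells exposed to compound for 16 hours before reading.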 The conditions noted are these: HepG2 caspase-3 activation, luminescence, 0% = DMSO only, 100% = tamoxifen; series mostly up to 92.2 µM. An excerpt:
NIH Chemical Genomics Center [NCGC]
NIH Molecular Libraries Screening Centers Network [MLSCN]
National Institutes of Environmental Health Sciences [NIEHS]
National Toxicology Program [NTP]
We have developed a 1536-well cell-based assay for quantitative high throughput screening (qHTS) against a number of cell lines to determine in vitro caspase 3/7 of small molecules. This particular assay uses the HepG2 cell line which is derived from human hepatocellular carcinoma.
NCGC Assay Protocol Summary:
The Caspase-Glo 3/7 assay (Promega) is a homogeneous method to measure caspase-3 and caspase-7 activities in cultured cells. The quantitation of caspase 3/7 activity is based on the cleavage of a peptide-aminoluciferin substrate. After caspase cleaves the substrate the free aminoluciferin is liberated and serves as the substrate of luciferase, which generates the light. The luminescent signal is proportional to amount of caspase 3/7 activity present.
Using the Caspase-Glo 3/7 assay, the amount of caspase 3/7 activity was measured in the HepG2 cell line with complete culture medium following compound treatment for 16 hours. The assay was performed in opaque white 1536-well plates. In the screen, tamoxifen and doxorubicin were used as positive controls. Library compounds were measured for their ability to cause the activation of caspase 3/7 in the cell line, as reflected by an increase in luminescence signal, in a concentration-dependent manner. Data were normalized to the controls for basal activity (DMSO only) and 100% stimulation (100 uM tamoxifen). AC50 values were determined from concentration-response data modeled with the standard Hill equation.
qHTS protocol for caspase 3/7 assay in HepG2 cells
[Step] [Parameter] [Value] [Description]
1. Reagent; 5 uL; 1500 HepG2 cells/well
2. Time; 5 hr; 37 °C incubation
4. Controls; 23 nL; Tamoxifen 0.23 uM to 100 uM & Doxorubicin 7.0 pM to 100 uM
5. Time; 16 hr; 37 °C incubation
6. Reagent; 5 uL; Caspase-Glo 3/7 reagent
7. Time; 20 min; Room Temperature
8. Detection; Luminescence; Viewlux plate reader
Keywords: caspase 3/7, apoptosis, HepG2 cell line, luminescence, NTPHTS, NTPHTS_NCGC, NIEHS, EPA, DSSTox, MLSMR, MLSCN, NIH Roadmap, qHTS, NCGC
`OCC(Cl)CCl` (stereo not given): the call was inactive.
`Nn1cnnc1`: the outcome was inactive.
With `Clc1ccc(C(c2ccccc2Cl)C(Cl)(Cl)Cl)cc1` (stereo not given) the entry was “inactive”; with `Cc1ccc(N)c(C)c1`, “inactive”.
Take `COc1ccccc1N`: the compound was called inactive.
As for `BrCC(Br)(Br)Br`, the entry is “inactive”; as for `CCCCCOC(=O)c1ccccc1C(=O)OCCCCC`, “inactive”.
With `N#C/C=C/C#N` the entry was “inactive”; with `Brc1ccc(Oc2ccc(Br)cc2Br)c(Br)c1`, “inactive”; with `COC(C)(C)C`, “inactive”.
As to `O=[N+]([O-])c1ccccc1O`, the call was inactive.
Consider `N#CCCC#N`, for which the outcome was inactive.
Regarding `Nc1ccc(Oc2ccc(N)cc2)cc1`, the result was inactive.
For `O=[N+]([O-])c1c(Cl)c(Cl)c(Cl)c(Cl)c1Cl`, the compound was classed as inactive.
Take `Nc1ccc([N+](=O)[O-])cc1[N+](=O)[O-]`: the compound was called inactive.
On to `COc1ccc(C=O)cc1`, for which the compound was classed as inactive.
On to `N#CC(Br)Br`, for which the compound was classed as inactive.
As to `ClCC(Cl)Cl`, the outcome was inactive.
With `O=c1ccc(=O)[nH][nH]1` the entry was “inactive”.
Regarding `Cc1cc(N=Nc2ccccc2C)ccc1N`, the outcome was inactive.
`Nc1ncc([N+](=O)[O-])s1`: the compound was classed as inactive.
Regarding `O=[N+]([O-])c1cc(Cl)c(Cl)cc1Cl`, the result was inactive.
Regarding `Oc1cccc(Cl)c1`, the compound was classed as inactive.
In the case of `[N-]=[N+]=[N-]`, the call was inactive.
In the case of `ClCCBr`, the call was inactive.
Take `CCSC(=O)N1CCCCCC1`: the call was inactive.
As to `O=NN1CCCCC1`, the outcome was inactive.
`CCCCOC(C)=O`: the compound was called inactive.
With `CCCCC(CC)COC(=O)c1ccc(C(=O)OCC(CC)CCCC)c(C(=O)OCC(CC)CCCC)c1` (stereo not given) the entry was “inactive”; with `Oc1ccc(Cl)c(Cl)c1Cl`, “inactive”.
As for `C=CCCl`, the result was inactive.
Turning to `Nc1cc(Cl)cc(Cl)c1`, the call was inactive.
As to `Cc1cc(-c2cc(C)c(N)c(C)c2)cc(C)c1N`, the outcome was inactive.
As for `Clc1ccc(Cl)c(Cl)c1`, the entry is “inactive”; as for `N#CC(Cl)(Cl)Cl`, “inactive”.
As for `C[N+](=O)[O-]`, the entry is “inactive”; as for `c1ccc(P(c2ccccc2)c2ccccc2)cc1`, “inactive”.
With `O=[N+]([O-])c1cccc(CCl)c1` the entry was “inactive”; with `CN=C=O`, “inactive”; with `CCOP(=S)(OCC)SCCSCC`, “inactive”.
